# Bim-Mcl-1: human Bim-Mcl-1 interaction inhibition. Q07820. inhibition, % at 10 µM. actives 0.1% (n = 190,000). Bead-based flow cytometry, Bim peptide-Mcl-1 binding. AID 1009; in the data active = inhibition above about 40%;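 note: 0% = no compound tracer wells and 100% = peptide blocker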
# eIF4E-4G inh: inhibitors of eIF4E and eIF4G interaction in translation initiation | TR-FRET eIF4E-eIF4GI(517-606) binding, 2 h | inhibition, % at 21.7 µM | actives 0.37% (n = 220,000) | AID 782;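 note: 0% = full FRET control wells and 100% = background wells lacking eIF4GI fragment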
# NCF1 inh: p47phox (human) inhibition | p47phox/p22phox peptide binding, fluorescence polarization, 2 h | inhibition, % at 24.7 µM | actives 0.53% (n = 220,000) | AID 1274;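 note: 0% = p47phox with labelled peptide and 100% = labelled peptide alone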
# Target sequence (P14598 whole entry, looked up): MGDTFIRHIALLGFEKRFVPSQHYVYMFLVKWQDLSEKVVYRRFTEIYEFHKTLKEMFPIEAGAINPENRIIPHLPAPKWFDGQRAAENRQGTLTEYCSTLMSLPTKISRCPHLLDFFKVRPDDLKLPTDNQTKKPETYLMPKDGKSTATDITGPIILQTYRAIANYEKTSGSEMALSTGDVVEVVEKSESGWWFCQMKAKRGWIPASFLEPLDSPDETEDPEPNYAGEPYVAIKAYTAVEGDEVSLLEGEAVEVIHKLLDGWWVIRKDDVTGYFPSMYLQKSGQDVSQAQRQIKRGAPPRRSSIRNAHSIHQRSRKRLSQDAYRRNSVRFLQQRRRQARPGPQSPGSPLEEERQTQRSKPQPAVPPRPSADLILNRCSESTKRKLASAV
# 14-3-3 Bad PPI: disrupts binding of bovine 14-3-3 zeta to phospho-Bad peptide. P63103. TR-FRET 14-3-3zeta/Dy647-pBad peptide displacement, 1 h. inhibition, % at 21.7 µM. actives 0.71% (n = 220,000). AID 781;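 active = inhibition above about 70%, limit read from the data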;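 note: 0% = full 14-3-3 plus peptide FRET controls and 100% = background without 14-3-3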
# Mcl1 Bid PPI: disrupts binding of human Mcl-1 to Bid peptide | Q07820 | inhibition, % at 21.7 µM | TR-FRET Mcl-1/Bid-Dy647 peptide binding, 1536-well | actives 0.97% (n = 220,000);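 active = compounds that cut the binding signal by more than half at the single screening dose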;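 note: His-tagged Mcl-1 with europium anti-His antibody binding Bid BH3 peptide; 0% = Mcl-1 plus peptide wells and 100% = peptide-only wells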
# Mcl1-Noxa inh: Mcl-1/Noxa interaction inhibition; TR-FRET Mcl-1/Noxa peptide binding, 2 h; actives 1.5% (n = 220,000); Q07820; inhibition, % at 21.7 µM;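 active = compounds that cut the protein-peptide binding signal by more than 50% relative to plate controls in a single-dose test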;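 note: His-tagged Mcl-1 with rhodamine Noxa BH3 peptide and terbium anti-His antibody; 0% = Mcl-1 plus Noxa peptide wells and 100% = peptide-only wells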
# The depositor's hits bear a star; / = not tested or not shown; + = active, no number; [ ] = remark or other dose. The list is not random: actives were taken first. Their share in the collection is about 3.3%.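 Rule for the calls, unless noted: active = inhibition above about 30% (limit read from the data); inactive = the rest.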
SMILES,Bim-Mcl-1,eIF4E-4G inh,NCF1 inh,14-3-3 Bad PPI,Mcl1 Bid PPI,Mcl1-Noxa inh
O=S1(=O)CCN(Cc2ccccc2C(F)(F)F)CC1,0,2,4,-5,-10,6
Cc1cccc(NC(=O)CN2C(=O)S/C(=C\c3ccc(-c4cccc(C(=O)O)c4C)o3)C2=O)c1,0,2,-26,-9,-18,14
CC(C)c1ccc(NC(=O)c2sccc2-n2cccc2)cc1,-1,2,-3,-11,-19,-10
O=C(Nc1ccc2oc(-c3cccnc3)nc2c1)c1ccc([N+](=O)[O-])o1,0,10,11,65,61*,67*
CC(C)CNc1nc(Oc2ccc(=O)[nH]n2)nc(N(C)C)n1,-3,-9,+,91*,-29,-8
Nc1c(C2=NCCO2)nnn1Cc1ccccc1,-3,-8,44*,3,13,-4
COc1cc(Cl)c(C)cc1NC(=O)CSc1cc(Cl)ccc1Cl,-1,0,-29,-3,-4,56*
NCCCCC(NC(=O)C1CCCN1C(=O)C1CSSCC(N)C(=O)NC(Cc2ccc(O)cc2)C(=O)NC(Cc2ccccc2)C(=O)NC(CCC(N)=O)C(=O)NC(CC(N)=O)C(=O)N1)C(=O)NCC(N)=O (centres undefined),-3,4,0,-6,-6,20
Cc1cc(=O)oc2cc(OCC3CC(c4ccc(N(C)C)cc4)=NO3)ccc12 (centres undefined),-1,-25,-17,-8,52*,29
Cc1nc2c(-c3ccc(F)cc3)cnn2c2c1CCC2,0,-1,-7,-10,-20,-11
Cc1cccc(OCC(=O)N(C)CCc2ccccn2)c1,0,4,0,71*,57*,12
COc1cc(NS(=O)(=O)c2ccc(C)cc2)ccc1-n1cnnn1,-4,4,53*,14,-9,-4
Cc1occc1-c1nnc(-c2cc([N+](=O)[O-])cc([N+](=O)[O-])c2)o1,-3,4,-2,2,-42,1
Nc1nc(N2CCN(c3ccc(F)cc3)CC2)n[nH]1,3,3,-12,-22,-50,3
COc1ccccc1/C=c1\sc2nc(-c3ccccc3OC)nn2c1=O,-1,-10,-23,1,-4,-2
O=C(COC(=O)CCCN=C1NS(=O)(=O)c2ccccc21)NC(=O)NC1CCCC1,102*,-3,-5,-20,-20,12
O=C(COC(=O)c1cncc(Br)c1)NCc1ccco1,-1,-7,0,0,-30,56*
CC1(C)CC2(CC(c3ccccc3F)c3ccc(O)c(O)c3O2)NC(=S)N1 (centres undefined),-1,0,-14,-5,-96,35
O=C(c1cccc2nc3ccccc3nc12)N1CCOCC1,/,-1,6,1,3,4
COC(=O)CC1C(=O)NCCN1C(=S)Nc1ccccc1Cl (centres undefined),0,0,-2,-4,-4,4
CCOc1cc(N2CCCC2)ccc1[N+](=O)[O-],-6,-1,-4,-9,-25,26
COc1ccccc1/C=C/C(=O)NCC(=O)N/N=C/c1cc(Br)ccc1OC,-3,-2,-7,-1,1,27
NC1=NC(=O)/C(=C/c2cccs2)S1,-1,-3,-33,-2,-14,-4
COc1ccc(C2CC(c3c(-c4ccccc4)c4cc(Cl)ccc4[nH]c3=O)=NN2S(C)(=O)=O)cc1OC (centres undefined),0,-3,-51,27,59*,-5
O=C(CN1CCN(C2CCCCC2)CC1)Nc1ccccc1-c1ccccc1,0,5,1,83*,44,8
SMILES,Bim-Mcl-1,eIF4E-4G inh,NCF1 inh,14-3-3 Bad PPI,Mcl1 Bid PPI,Mcl1-Noxa inh
CC(C)[C@@H]1C=C(C(=O)O)O[C@H](OCCCCO)C1,/,97*,-16,2,-25,-14
CCC1CCCCN1S(=O)(=O)c1ccc(S(=O)(=O)N(Cc2ccccn2)CC2CCCO2)cc1 (centres undefined),1,-7,-6,-6,-15,90*
Cc1nc(N2CCOCC2)c2oc3ccccc3c2n1,-3,1,-6,5,-1,9
CO/C(N)=C(\C#N)N=Cc1ccccc1Cl,1,2,-15,-5,-26,-12
Cc1nc(C(F)(F)F)c(C(=O)N/N=C(\N)c2cccnc2)s1,0,2,-5,-9,-16,3
N#Cc1ccc(OCc2noc(-c3ccsc3)n2)cc1,/,-1,-1,-2,-8,5
CC(=O)Nc1cc(Cl)c(N=Cc2ccc(O)cc2O)cc1Cl,1,-2,-24,3,-24,50
Cc1ccnc2nc(C(=O)OCC(=O)c3c[nH]c4ccccc34)nn12,/,6,-37,-2,6,17
COc1ccc(-c2csc(/C(C#N)=C\c3ccc(O)c([N+](=O)[O-])c3)n2)cc1OC,/,12,-16,12,70*,102*
Cc1ccc(NC(=S)NC2CC3CCC(C2)N3Cc2ccco2)c(C)c1 (centres undefined),-4,-7,37*,-1,-39,2
O=C1C2C3C=CC(C3=C(c3ccccc3)c3ccccc3)C2C(=O)N1Cc1ccccc1 (centres undefined),0,2,-8,16,20,64*
O=C(CN1CCN(Cc2ccccc2Cl)CC1)N/N=C/c1ccccn1,/,0,-3,-4,-19,69*
COc1ccc(CN2C(=O)CC(C(=O)NCCc3ccc(S(N)(=O)=O)cc3)SC2=Nc2ccccc2)cc1 (centres undefined),0,0,-6,1,-1,5
CCN(CC)C(=O)C1=C(C)NC(=S)NC1c1ccc(C)s1 (centres undefined),0,0,-6,-13,-50,6
CCO[C@@H]1OC(C(=O)NCc2nc3ccccc3[nH]2)=C[C@H](C)[C@H]1CCCO,0,0,45*,-11,1,10
COC(=O)c1cc(N2C(=O)C3C(C2=O)C2(C)C=CC3(C)O2)ccc1Cl (centres undefined),6,6,1,6,-1,69*
CC(=O)Oc1ccccc1-n1c(C)nc(=O)c(-c2ccccc2)c1C,/,-6,3,1,-39,-11
CCN(CC)c1ccc(NC(=O)c2cc3ccccc3o2)c(C)c1,-2,-10,-9,54,-13,51*
CC1=NNC(=O)C1CCC(=O)N/N=C(\C)c1ccccc1 (centres undefined),0,1,-2,-16,-84,-23
CCCCN=C1NN=C(c2cccc([N+](=O)[O-])c2)CS1,3,-3,6,-5,9,51*
Oc1c(N=Nc2ccccn2)ccc2ccccc12,7,1,62*,-15,-80,/
CCOC(=O)C1CCN(Cc2ccc(F)cc2)CC1,0,5,0,61,51*,-14
Cc1ccc(C(=O)NC2(C(F)(F)F)N=C3SCCN3C2=O)cc1 (centres undefined),0,10,-11,74*,-23,-3
NNC(=O)c1cc2c(ccc3ccccc32)o1,-4,3,-5,-9,-27,14
Cc1ccc(C(=O)NCCNS(C)(=O)=O)cc1,-2,-2,-13,-3,-15,10

# Screens from PubChem BioAssay.
